Measurements taken from the supplement of paper PMC11219838.
Unmarked numbers belong to inactive results.

Key:
Settings in all cases: 60 µM; 5 days; temperature: 20 °C
Meloidogyne hapla J2 = assay: proportion of mobile M. hapla J2 relative to DMSO control (fraction of DMSO control); higher = more viable, less nematicidal, active = 0.7 or less
Outline: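 Sealed 96-well plates, each well holding around 25 M. hapla J2 in distilled water with compound pinned to 60 µM final (0.6% v/v DMSO), were shaken at 200 rpm for 5 days at 20 °C. Then 2 µL of 1 M NaOH was added to each well. Microscope-scored mobility was normalised to the mean of DMSO-only wells from the same plate. Eight such wells were on each plate, and the two biological replicates were averaged.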

Ditylenchus dipsaci = assay: proportion of mobile D. dipsaci (mixed stage) relative to DMSO control (fraction of DMSO control); higher = more viable, less nematicidal, active = 0.86 or less; extreme values may be limits of the assay
Outline: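 Mobility, expressed relative to DMSO controls, is the mean of two biological replicates. The test organisms were D. dipsaci grown on pea plants in Gamborg B-5 agar and extracted into water by filter funnel, with about 20 added per well of a 96-well plate in distilled water. Compound was pinned to 60 µM final (0.6% v/v DMSO), plates were sealed and shaken at 200 rpm for 5 days at 20 °C, and mobile worms were scored under a microscope once 2 µL 1 M NaOH had been added.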

[1] = test system: Caenorhabditis elegans dauer (daf-2(e1370)); assay: proportion of mobile C. elegans dauer larvae relative to DMSO control (fraction of DMSO control); higher = more viable, less nematicidal, active = 0.63 or less; extreme values may be limits of the assay
Outline: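 The proportion of mobile worms, relative to DMSO wells, was scored by dissection microscope and averaged over two biological replicates. Worms were C. elegans dauers, about 20 per well in liquid NGM in 96-well plates, generated from synchronized larvae on MYOB plates with E. coli OP50 at 25 °C for 48 h. They were treated with compound pinned to 60 µM final (0.6% v/v DMSO) and kept in sealed plates shaken at 200 rpm for 5 days at 20 °C.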

Row | Compound | proportion of mobile M. hapla J2 (Meloidogyne hapla J2) | proportion of mobile D. dipsaci (Ditylenchus dipsaci) | proportion of mobile C. elegans dauer larvae [1]
1 | O=C(CSc1nnc(-c2ccccc2)o1)Nc1cc(C(F)(F)F)ccc1Cl | 1.04 | 1 | 
2 | COc1ccc(OC(C)c2nc(-c3cccnc3)no2)cc1 (configuration not stated) | 0.966 | 1 | 
3 | COc1ccc(-c2noc(COc3ccc(Cl)cc3C)n2)cc1 | 0.94 | 1 | 
4 | CCOc1ccc(-c2nc(-c3ccc(Cl)cc3)no2)cc1 |  | 1 | 1
5 | Cn1c(SCc2ccc(Cl)cc2)nnc1-c1ccco1 |  | 1 | 1
6 | Cc1cc(Br)ccc1OCc1nc(-c2cccnc2)no1 | 1.05 | 1 | 
7 | O=C(CSc1nnc(-c2ccc(Cl)cc2)o1)NCc1ccccc1 | 0.901 | 1 | 
8 | Clc1ccc(-c2noc(-c3ccncc3)n2)cc1 | 0.784 | 1 | 
9 | Clc1ccc(OCc2nc(-c3ccncc3)no2)cc1 | 0.749 | 1 | 
10 | CC(C)(C)NC(=O)c1ccccc1-c1nc(-c2ccccc2)no1 | 0.886 | 1 | 
11 | Brc1ccc(-c2noc(-c3ccco3)n2)o1 | 0.801 | 1 | 
12 | COc1ccc(CCC(=O)Nc2ccc(-c3noc(-c4ccccc4C)n3)cc2)cc1 | 0.791 | 1 | 
13 | Cc1ccc(-c2noc(CSc3nc4ccccc4[nH]3)n2)cc1 | 1.05 | 1 | 
14 | Cc1ccc(OC(C)c2nc(-c3cccnc3)no2)cc1 (configuration not stated) | 1.03 | 1 | 
15 | Cc1csc(NC(=O)CSc2nnc(-c3ccccc3Cl)o2)n1 | 0.849 | 1 | 
16 | O=C(Nc1ccccc1-c1nc(-c2ccncc2)no1)c1ccccc1Cl | 0.979 | 1 | 
17 | Cc1nc(CSc2nnc(-c3ccccc3)o2)cs1 | 0.282 (active) | 1 | 
18 | O=C(CSc1nnc(-c2ccco2)o1)c1ccccc1 | 0.974 | 1 | 
19 | Brc1ccc(CSc2nnc(-c3ccco3)o2)cc1 | 0.995 | 1 | 
20 | Cc1cc(OCc2nc(-c3ccc(NC(=O)c4ccc5c(c4)OCO5)cc3)no2)ccc1Cl |  | 1 | 1
21 | CCOc1cc(-c2nc(-c3cc4ccccc4nc3OC)no2)cc(OCC)c1OCC |  | 1 | 1
22 | CCc1ccc(OCc2nc(-c3cccnc3)no2)cc1 |  | 1 | 0.436 (active)
23 | Cc1cc(C)cc(-c2nc(-c3ccc(Cl)cc3)no2)c1 |  | 1 | 1

Row | Compound | proportion of mobile M. hapla J2 (Meloidogyne hapla J2) | proportion of mobile D. dipsaci (Ditylenchus dipsaci) | proportion of mobile C. elegans dauer larvae [1]
24 | O=C(CSc1nnc(-c2ccc(Cl)cc2Cl)o1)Nc1ccccn1 |  | 1 | 1
25 | Cc1ccccc1-c1nnc(SCc2ccc(F)cc2)o1 |  | 1 | 1
26 | COc1ccc(CC(=O)Nc2ccc(-c3noc(COc4cccc(C)c4C)n3)cc2)cc1 |  | 1 | 1
27 | CC(C)(C)c1ccc(OCc2nc(-c3ccncc3)no2)c(Br)c1 |  | 1 | 1
28 | Nc1nc(CSc2nnc(-c3ccccc3)o2)cs1 |  | 1 | 1
29 | COc1nc(C)ccc1-c1noc(-c2ccc(C)cc2)n1 |  | 1 | 1
30 | CCOc1nc(-c2ccc(C)cc2)ccc1-c1noc(-c2ccc(F)cc2)n1 |  | 1 | 1
31 | Fc1ccc(-c2noc(-c3ccc(F)cc3)n2)cc1 |  | 1 | 1
32 | O=C(CSc1nnc(-c2cccc(Br)c2)o1)N1CCCCC1 |  | 1 | 1
33 | Cc1ccc(-c2nc(-c3ccc(Br)cc3)no2)cc1 |  | 1 | 1
34 | Fc1ccccc1-c1nc(-c2ccc(Cl)cc2)no1 |  | 1 | 1
35 | CCn1c(C)cc(C(=O)CSc2nnc(-c3ccccc3)o2)c1C |  | 1 | 1
36 | COc1ccccc1-c1nnc(SCC(=O)Nc2ccc(Br)cn2)o1 |  | 1 | 1
37 | CCOc1ccccc1-c1nnc(SCC(=O)Nc2ccccc2)o1 |  | 1 | 1
38 | COc1nc2ccc(C)cc2cc1-c1noc(-c2ccncc2)n1 |  | 1 | 1
39 | COc1cccc(-c2noc(-c3c(F)cccc3F)n2)c1 |  | 1 | 1
40 | CCc1cccc(CC)c1NC(=O)CSc1nnc(-c2ccccc2OC)o1 |  | 1 | 1
41 | O=C(Nc1cccnc1)c1ccccc1-c1nc(-c2ccc(Cl)cc2)no1 |  | 1 | 1
42 | Clc1ccc(CSc2nnc(-c3ccccc3)o2)cc1Cl |  | 1 | 1
43 | COc1cccc(-c2nnc(SCC(=O)NC3CCCCC3)o2)c1 |  | 1 | 1
44 | CC1CC(C)CN(C(=O)CSc2nnc(-c3ccccc3)o2)C1 (configuration not stated) |  | 1 | 1
45 | Cc1cccc(OCc2nc(-c3ccncc3)no2)c1C |  | 1 | 1
46 | CC1CCN(C(=O)CSc2nnc(-c3cccc(Cl)c3)o2)CC1 |  | 1 | 1

Row | Compound | proportion of mobile M. hapla J2 (Meloidogyne hapla J2) | proportion of mobile D. dipsaci (Ditylenchus dipsaci) | proportion of mobile C. elegans dauer larvae [1]
47 | COc1ccc(-c2noc(-c3ccccc3Br)n2)cc1 |  | 1 | 1
48 | CCOc1nc(-c2ccccc2)ccc1-c1noc(-c2cccc(OC)c2)n1 |  | 1 | 1
49 | Cc1ccccc1OCc1nc(-c2ccc(NC(=O)c3ccc(Br)o3)cc2)no1 |  | 1 | 1
50 | O=C(CSc1nnc(-c2ccc(Cl)cc2)o1)Nc1nccs1 |  | 1 | 1
51 | Brc1ccc(-c2noc(-c3ccc(Br)o3)n2)o1 |  | 1 | 1
52 | Cc1ccccc1CSc1nnc(-c2ccco2)n1C |  | 0.75 (active) | 1
53 | Cc1cc(C)cc(OCc2nc(-c3ccccc3Cl)no2)c1 |  | 1 | 1
54 | CCOc1ccccc1NC(=O)CSc1nnc(-c2ccco2)o1 |  | 1 | 1
55 | CNC(=O)c1ccccc1-c1nc(-c2ccc(Cl)cc2)no1 |  | 1 | 1
56 | COc1ccc(-c2nnc(SCC(=O)Nc3cc(Cl)ccc3C)o2)cc1 |  | 1 | 1
57 | COc1cccc(-c2noc(-c3ccc(C)cc3Cl)n2)c1 |  | 1 | 1
58 | COc1ccc(-c2noc(COc3ccc(Cl)cc3)n2)cc1 |  | 1 | 1
59 | c1ccc(-c2noc(CSc3nc4ccccc4[nH]3)n2)cc1 |  | 1 | 1
60 | Cc1ccc(OCc2nc(-c3ccc(Br)o3)no2)cc1C |  | 1 | 1
61 | COc1cccc(NC(=O)CSc2nnc(-c3ccc(C)cc3)o2)c1 |  | 1 | 1
62 | CCOc1ccccc1-c1nc(-c2cccc(C)c2)no1 |  | 1 | 1
63 | Cc1ccc(-c2noc(-c3ccccc3OCC(N)=O)n2)cc1 |  | 1 | 1
64 | Cc1cccc(-c2noc(COc3ccc(Cl)cc3C)n2)c1 |  | 1 | 1
65 | O=C(CSc1nnc(-c2ccco2)o1)Nc1cccc(Cl)c1Cl |  | 1 | 1
66 | Clc1ccc(-c2noc(-c3ccccc3Cl)n2)cc1 |  | 1 | 1
67 | Cc1ccccc1-c1nc(-c2ccc(Cl)cc2)no1 |  | 1 | 1
68 | Cc1ccc(-c2noc(-c3ccc(Br)o3)n2)s1 |  | 1 | 1
69 | COc1ccc(-c2noc(-c3ccccc3C(=O)Nc3cccc(C)c3C)n2)cc1 |  | 1 | 1

Row | Compound | proportion of mobile M. hapla J2 (Meloidogyne hapla J2) | proportion of mobile D. dipsaci (Ditylenchus dipsaci) | proportion of mobile C. elegans dauer larvae [1]
70 | COc1ccc(-c2noc(-c3ccccc3Cl)n2)cc1 |  | 1 | 1
71 | CNC(=O)c1ccccc1-c1nc(-c2ccccc2Cl)no1 |  | 1 | 1
72 | Cc1ccccc1OCc1nc(-c2cccs2)no1 |  | 1 | 1
73 | CCCCC(=O)Nc1ccccc1-c1nc(-c2ccccn2)no1 |  | 1 | 1
74 | Fc1ccc(-c2noc(COc3ccccc3)n2)cc1 |  | 1 | 0.5 (active)
75 | CCN(CC)C(=O)CSc1nnc(-c2ccc(Br)cc2)o1 |  | 1 | 1
76 | Cc1ccc(-c2nc(-c3ccccc3)no2)cc1Cl |  | 1 | 1
77 | Cc1ccc(-c2nnc(SCc3ccccc3)o2)cc1 |  | 0.889 | 0.371 (active)
78 | CCc1ccc(C(=O)Nc2ccccc2-c2nc(-c3ccncc3)no2)cc1 |  | 1 | 1
79 | c1ccc2cc(-c3nc(-c4ccncc4)no3)ccc2c1 |  | 1 | 1
80 | Cc1ccc(-c2noc(COc3cccc(C)c3)n2)cc1 |  | 1 | 1
81 | O=C(CSc1nnc(-c2ccccc2)o1)c1ccc(Br)cc1 |  | 1 | 1
82 | CCCc1ccc(-c2nc(-c3ccc(F)cc3)no2)cc1 |  | 1 | 0.714
83 | O=C(Nc1cccc(-c2noc(-c3cccnc3)n2)c1)c1cccs1 |  | 1 | 1
84 | Cc1ccc(-c2nnc(SCC(=O)Nc3c(C)cc(C)cc3C)o2)cc1 |  | 1 | 1
85 | Cc1cnc(NC(=O)CSc2nnc(-c3cccc(Cl)c3)o2)s1 |  | 0.9 | 1
86 | N#Cc1ccc(OCc2nc(-c3ccc(Br)o3)no2)cc1 |  | 1 | 1
87 | COc1ccccc1OCc1nc(-c2cccc(C)c2)no1 |  | 1 | 1
88 | Cc1ccc(-c2nc(-c3ccccc3Br)no2)cc1 |  | 1 | 1
89 | COc1ccc(Cl)cc1-c1noc(COc2ccc(Cl)cc2)n1 |  | 1 | 1
90 | COc1cccc(-c2noc(CSc3ccc(Cl)cc3)n2)c1 |  | 1 | 1
91 | COc1ccccc1-c1nnc(SCc2ccc(C#N)cc2)o1 |  | 1 | 1
